Out of some 5,500 compounds screened, about 2,000 (36%) were called active. Inconclusive results (about 18%) are left out. Rule as the data show it: active = normalized growth mostly below about 0.91 (no sharp cut-off); inconclusive = no clear call, values can overlap the other calls; inactive = mostly above about 0.92. This is one part of the list.
Assay: chemical genetic growth profiling, strain panel (AID 1159580);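 also: tested at 20 µM; growth read once vehicle control cultures reached saturation at 30 °C; 1 = growth at the plate median or of vehicle wells; lower values mean less growth of the strain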
Conditions: growth OD

Measured: normalized growth

C#C[C@]1(O)CCC2C3CCC4=Cc5oncc5C[C@]4(C)C3CC[C@@]21C (some centres not stated)
active: S. cerevisiae deletion strains, locus YKL068W, active compounds read low 0.922 | S. cerevisiae deletion strains, locus YKL085W, strain MDH1 (second series), active compounds read low 0.889 | S. cerevisiae deletion strains, locus YKL085W, strain MDH1, active compounds read low 0.889 | S. cerevisiae deletion strains, locus YKR001C, strain vps1, active compounds read low 0.831 | S. cerevisiae deletion strains, locus YLR027C, strain aat2, active compounds read low 0.911 | S. cerevisiae deletion strains, locus YLR039C, strain RIC1, active compounds read low 0.574 | S. cerevisiae deletion strains, locus YLR262C, strain YPT6 (second series), active compounds read low 0.792 | S. cerevisiae deletion strains, locus YLR262C, strain YPT6, active compounds read low 0.565 | S. cerevisiae deletion strains, locus YLR268W, strain sec22, active compounds read low 0.838 | S. cerevisiae deletion strains, locus YLR330W, strain CHS5, active compounds read low 0.902 | S. cerevisiae deletion strains, locus YLR342W, strain FKS1, active compounds read low 0.875 | S. cerevisiae deletion strains, locus YLR371W, strain rom2, active compounds read low 0.852 | S. cerevisiae deletion strains, locus YLR418C, strain cdc73, active compounds read low 0.645 | S. cerevisiae deletion strains, locus YML124C, strain tub3, active compounds read low 0.92 | S. cerevisiae deletion strains, locus YNL071W, strain lat1, active compounds read low 0.841 | S. cerevisiae deletion strains, locus YNL233W, strain BNI4, active compounds read low 0.843 | S. cerevisiae deletion strains, locus YNL271C, strain bni1, active compounds read low 0.908 | S. cerevisiae deletion strains, locus YNL307C, strain MCK1, active compounds read low 0.759 | S. cerevisiae deletion strains, locus YOL147C, strain pex11, active compounds read low 0.899 | S. cerevisiae deletion strains, locus YOR144C, strain elg1, active compounds read low 0.914 | S. cerevisiae deletion strains, locus YOR184W, strain ser1, active compounds read low 0.59 | S. cerevisiae deletion strains, locus YPL055C, strain LGE1, active compounds read low 0.75 | S. cerevisiae deletion strains, locus YPR119W, strain clb2, active compounds read low 0.915 | S. cerevisiae deletion strains, locus YPR141C, strain kar3, active compounds read low 0.895 | S. cerevisiae deletion strains, locus YPR163C, strain tif3, active compounds read low 0.877 | S. cerevisiae deletion strains, strain wtn01, active compounds read low 0.887
inactive: S. cerevisiae deletion strains, locus YJR066W, strain TOR1, active compounds read low 0.956 | S. cerevisiae deletion strains, locus YKL009W, strain mrt4, active compounds read low 0.954 | S. cerevisiae deletion strains, locus YKL160W, strain elf1, active compounds read low 0.925 | S. cerevisiae deletion strains, locus YKR026C, strain gcn3, active compounds read low 0.948 | S. cerevisiae deletion strains, locus YKR091W, strain srl3, active compounds read low 0.964 | S. cerevisiae deletion strains, locus YLL001W, strain dnm1, active compounds read low 0.921 | S. cerevisiae deletion strains, locus YLL026W, active compounds read low 0.94 | S. cerevisiae deletion strains, locus YLL041C, strain sdh2, active compounds read low 0.961 | S. cerevisiae deletion strains, locus YLR058C, strain SHM2, active compounds read low 0.898 | S. cerevisiae deletion strains, locus YLR102C, strain apc9, active compounds read low 0.949 | S. cerevisiae deletion strains, locus YLR113W, strain HOG1, active compounds read low 0.95 | S. cerevisiae deletion strains, locus YLR221C, strain rsa3, active compounds read low 0.957 | S. cerevisiae deletion strains, locus YLR258W, strain gsy2, active compounds read low 0.955 | S. cerevisiae deletion strains, locus YLR320W, strain mms22, active compounds read low 0.914 | S. cerevisiae deletion strains, locus YLR342W, strain FKS1 (second series), active compounds read low 0.926 | S. cerevisiae deletion strains, locus YLR357W, strain rsc2, active compounds read low 0.944 | S. cerevisiae deletion strains, locus YLR370C, strain arc18, active compounds read low 0.975 | S. cerevisiae deletion strains, locus YLR384C, strain iki3, active compounds read low 0.958 | S. cerevisiae deletion strains, locus YML016C, strain PPZ1, active compounds read low 0.935 | S. cerevisiae deletion strains, locus YML032C, strain rad52, active compounds read low 0.928 | S. cerevisiae deletion strains, locus YML120C, strain ndi1, active compounds read low 0.924 | S. cerevisiae deletion strains, locus YMR058W, strain fet3, active compounds read low 0.938 | S. cerevisiae deletion strains, locus YMR078C, strain ctf18, active compounds read low 0.923 | S. cerevisiae deletion strains, locus YMR125W, strain sto1, active compounds read low 0.94 | S. cerevisiae deletion strains, locus YMR129W, active compounds read low 0.959 | S. cerevisiae deletion strains, locus YMR205C, strain PFK2, active compounds read low 0.92 | S. cerevisiae deletion strains, locus YMR223W, strain ubp8, active compounds read low 0.953 | S. cerevisiae deletion strains, locus YMR231W, strain pep5, active compounds read low 0.965 | S. cerevisiae deletion strains, locus YMR263W, strain SAP30, active compounds read low 0.926 | S. cerevisiae deletion strains, locus YMR307W, strain GAS1, active compounds read low 0.73 | S. cerevisiae deletion strains, locus YNL067W, strain RPL9B, active compounds read low 0.927 | S. cerevisiae deletion strains, locus YNL183C, strain NPR1, active compounds read low 0.95 | S. cerevisiae deletion strains, locus YNL209W, strain ssb2, active compounds read low 0.991 | S. cerevisiae deletion strains, locus YNL248C, strain rpa49, active compounds read low 0.982 | S. cerevisiae deletion strains, locus YNL250W, strain rad50, active compounds read low 0.928 | S. cerevisiae deletion strains, locus YNL298W, strain CLA4, active compounds read low 0.953 | S. cerevisiae deletion strains, locus YNL322C, strain KRE1 (second series), active compounds read low 0.945 | S. cerevisiae deletion strains, locus YNR049C, strain mso1, active compounds read low 0.961 | S. cerevisiae deletion strains, locus YNR052C, strain pop2, active compounds read low 0.956 | S. cerevisiae deletion strains, locus YOL012C, strain htz1 0.535 | S. cerevisiae deletion strains, locus YOR001W, strain rrp6, active compounds read low 0.972 | S. cerevisiae deletion strains, locus YOR061W, strain CKA2, active compounds read low 0.904 | S. cerevisiae deletion strains, locus YOR069W, strain VPS5, active compounds read low 0.955 | S. cerevisiae deletion strains, locus YOR070C, strain gyp1, active compounds read low 0.975 | S. cerevisiae deletion strains, locus YOR080W, strain dia2, active compounds read low 0.957 | S. cerevisiae deletion strains, locus YOR083W, strain WHI5, active compounds read low 0.941 | S. cerevisiae deletion strains, locus YOR106W, strain vam3, active compounds read low 0.963 | S. cerevisiae deletion strains, locus YOR136W, strain idh2, active compounds read low 0.922 | S. cerevisiae deletion strains, locus YOR231W, strain MKK1, active compounds read low 0.988 | S. cerevisiae deletion strains, locus YOR265W, strain rbl2, active compounds read low 0.966 | S. cerevisiae deletion strains, locus YOR270C, strain vph1, active compounds read low 0.824 | S. cerevisiae deletion strains, locus YOR290C, strain snf2, active compounds read low 1 | S. cerevisiae deletion strains, locus YOR316C, strain cot1, active compounds read low 0.925 | S. cerevisiae deletion strains, locus YPL051W, strain arl3, active compounds read low 0.945 | S. cerevisiae deletion strains, locus YPL078C, strain atp4, active compounds read low 0.902 | S. cerevisiae deletion strains, locus YPL106C, strain sse1, active compounds read low 0.984 | S. cerevisiae deletion strains, locus YPL240C, strain hsp82, active compounds read low 0.967 | S. cerevisiae deletion strains, locus YPL241C, strain CIN2, active compounds read low 0.931 | S. cerevisiae deletion strains, locus YPL256C, strain CLN2, active compounds read low 0.975 | S. cerevisiae deletion strains, locus YPR167C, strain met16, active compounds read low 0.926 | S. cerevisiae strains, strain wild type, active compounds read low 0.911
